Test results from PubChem BioAssay (Tox21).
“And” between values parts separate entries of the source, which are not always exact repeats. Equal entries are not always repeated. Inconclusive results are not listed. Entries that show only a call come without a potency. Where a structure was tested more than once in an assay, its records may differ in their call. The source made the active and inactive calls. Unless noted, calls come from the whole dose curve; as a rule, active = well fitted curve in the direction sought with a large enough effect in the repeat runs; inconclusive = weak or mixed curves; inactive = no such curve, though single readings can be large; an effect the other way counts as inactive or inconclusive.

Columns and labels:
[1] = A CellTox Green Cytotoxicity Assay to monitor cytotoxicity in HepG2 cells - 32 hour (AID 1224883); note: potency is the fitted concentration of half-maximal effect; nearly all actives have a fitted effect of over 50% in size
Outline: (§1)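 Nonlytic assay: viable cells exclude the dye, so fluorescence scales with cell death. HepG2 at 600 cells/well, compounds added after 5 h, signal read across 40 h.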

[2] = A CellTox Green Cytotoxicity Assay to monitor cytotoxicity in HEK293 cells - 8 hour (AID 1224884); note: nearly all actives have a fitted effect of over 35% in size; note: potency is the fitted concentration of half-maximal effect
Outline: (§2)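 Seeding of HEK293 cells together with cytotoxicity dye preceded a 5 h incubation at 37 C/5% CO2. Test compounds in DMSO were then added and fluorescence monitored across 40 h.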

[3] = qHTS RealTime-Glo MT Cell Viability Assay in HEK293 cells - 24 hour (AID 1224886); note: nearly all actives have a fitted effect of over 50% in size; note: potency is the fitted concentration of half-maximal effect
Outline: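 Luminescence generated by NanoLuc from substrate produced by living HEK293 cells served as the viability signal. Each value reflects the reading at its stated time point during continuous 40 h compound exposure at 37 C.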

[4] = qHTS RealTime-Glo MT Cell Viability Assay in HEK293 cells - 8 hour (AID 1224887); note: nearly all actives have a fitted effect of over 50% in size; note: potency is the fitted concentration of half-maximal effect
Outline: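 Tox21 screen in HEK293 using RealTime-Glo MT chemistry, with cells and reagent co-dispensed. Luminescence proportional to viable cell number was captured at intervals during 40 h compound exposure at 37 C.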

[5] = A CellTox Green Cytotoxicity Assay to monitor cytotoxicity in HEK293 cells - 16 hour (AID 1224888); note: nearly all actives have a fitted effect of over 35% in size; note: potency is the fitted concentration of half-maximal effect
Outline: as §2

[6] = qHTS RealTime-Glo MT Cell Viability Assay in HepG2 cells - 0 hour (AID 1224889); note: nearly all actives have a fitted effect of over 50% in size
Outline: (§3)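 Tox21 10K library screened in qHTS format on HepG2 cells carrying RealTime-Glo reagents. Compounds were added after a 5 h preincubation, and the luminescent signal from continuous culture was measured repeatedly during 40 h treatment.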

[7] = A CellTox Green Cytotoxicity Assay to monitor cytotoxicity in HepG2 cells - 8 hour (AID 1224890); note: nearly all actives have a fitted effect of over 45% in size; note: potency is the fitted concentration of half-maximal effect
Outline: as §1

[8] = qHTS assay to identify small molecule antagonists of the estrogen receptor alpha (ER-alpha) signaling pathway using the BG1 cell line in the presence of 0.1 nM 17-beta-estradiol - cell viability counter screen (AID 1259241); note: nearly all actives have a fitted effect of over 40% in size; note: potency is the fitted concentration of half-maximal effect
Outline: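 In this screen, hormone-deprived VM7Luc4E2 cells were seeded at 4,000 per well, dosed with compound and 0.1 nM estradiol final, and incubated 22 hr at 37C and 5% CO2; fluorogenic live-cell protease signal reported viability.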

[9] = target: Estrogen receptor (Homo sapiens) (UniProt P03372); experiment: qHTS assay to identify small molecule antagonists of the estrogen receptor alpha (ER-alpha) signaling pathway using the BG1 cell line in the presence of 0.1 nM 17-beta-estradiol (AID 1259244); note: nearly all actives have a fitted effect of over 50% in size; note: potency is the fitted concentration of half-maximal effect
Chain of Estrogen receptor (Homo sapiens) (P03372 whole entry, looked up): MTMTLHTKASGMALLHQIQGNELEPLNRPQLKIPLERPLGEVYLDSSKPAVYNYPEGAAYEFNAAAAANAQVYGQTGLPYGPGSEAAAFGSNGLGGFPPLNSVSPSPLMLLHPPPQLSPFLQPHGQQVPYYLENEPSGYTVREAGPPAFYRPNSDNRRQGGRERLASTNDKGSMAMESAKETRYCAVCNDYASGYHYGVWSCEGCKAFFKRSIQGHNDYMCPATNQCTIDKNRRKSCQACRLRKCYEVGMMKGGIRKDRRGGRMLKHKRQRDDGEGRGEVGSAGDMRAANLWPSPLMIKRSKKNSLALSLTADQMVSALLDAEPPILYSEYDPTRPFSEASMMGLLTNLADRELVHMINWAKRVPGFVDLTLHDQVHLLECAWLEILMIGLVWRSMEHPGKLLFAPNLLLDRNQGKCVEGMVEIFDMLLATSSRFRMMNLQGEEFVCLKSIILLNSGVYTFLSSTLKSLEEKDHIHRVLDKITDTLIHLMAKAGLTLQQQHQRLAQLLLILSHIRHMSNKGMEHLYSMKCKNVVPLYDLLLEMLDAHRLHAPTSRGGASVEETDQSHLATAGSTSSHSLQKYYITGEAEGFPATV
Outline: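 VM7Luc4E2; 4xERE-luciferase; 0.1 nM E2 final; 22 h co-incubation, 37C; ONE-Glo luminescence after 30 min at room temperature.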

[10] = qHTS assay to identify small molecule phospholipidosis (PLD) inducers (AID 1259344; active = well fitted curve in the direction sought with a large enough effect; an effect the other way counts as inactive or inconclusive)
Outline: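 Fluorescent phospholipid staining (LipidTOX Red) measured by automated microscopy in fixed HepG2 cells after 24 h treatment; nuclei counterstained with Hoechst 33342; amiodarone as reference inducer.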

[11] = qHTS assay to identify small molecule HDAC inhibitors (AID 1259364); note: potency is the fitted concentration of half-maximal effect;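 note: wild-type HCT-116 cells with endogenous class I/II HDAC activity; nearly all actives have a fitted effect of over 45% in size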
Outline: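 Relative class I and II HDAC activity is taken from the luminogenic signal in HCT-116 cells, with compound exposure 2 hr and reagent development 30 min at room temperature.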

[12] = qHTS assay to identify small molecule HDAC inhibitors - cell viability counter screen (AID 1259365)
Outline: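 Measured quantity is CellTiter-Glo luminescence from wild-type HCT-116 cells after compound incubation of 2hr at 37C, 5% CO2; reagent developed 30min at room temperature.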

[13] = qHTS assay to identify small molecule agonists of the sonic hedgehog signaling (Shh) pathway (AID 1259368; calls by dose curve;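 note: NIH/3T3-derived 3T3Gli1-Luc cells carrying a stable Gli1-driven firefly luciferase reporter; series mostly up to about 92 µM; nearly all actives have a fitted effect of over 15% in size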)
Outline: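 Mouse fibroblast (NIH/3T3) reporter cells with stably integrated Gli1-Luc were treated 24 hr with compound; firefly luciferase luminescence served as the read-out.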

[14] = qHTS assay to identify small molecule antagonists of the sonic hedgehog signaling (Shh) pathway (AID 1259369; calls by dose curve; note: nearly all actives have a fitted effect of over 45% in size; note: potency is the fitted concentration of half-maximal effect)
Outline: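 Conditioned medium drives Shh signalling in 3T3Gli1-Luc cells; compounds in DMSO co-applied, 24hr at 37 C, then luciferase luminescence.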

[15] = A CellTox Green Cytotoxicity Assay to monitor cytotoxicity in HepG2 cells - 0 hour (AID 1224882); note: nearly all actives have a fitted effect of over 35% in size
Outline: as §1

[16] = qHTS RealTime-Glo MT Cell Viability Assay in HepG2 cells - 16 hour (AID 1224885); note: nearly all actives have a fitted effect of over 50% in size; note: potency is the fitted concentration of half-maximal effect
Outline: as §3

[17] = qHTS assay to identify small molecule antagonists of the androgen receptor (AR) signaling pathway using the MDA cell line in the presence of 0.5 nM R1881 - cell viability counter screen (AID 1259242); note: nearly all actives have a fitted effect of over 45% in size; note: potency is the fitted concentration of half-maximal effect
Outline: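 R1881 at 0.5 nM final stimulated MDA-kb2 cells during 16 hr compound treatment at 37C. Cytotoxicity read: CellTiter-Fluor fluorescence after 30 min.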

[18] = qHTS assay to identify small molecule agonists of the sonic hedgehog signaling (Shh) pathway - cell viability counter screen (AID 1259366); note: nearly all actives have a fitted effect of over 50% in size; note: potency is the fitted concentration of half-maximal effect
Outline: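 In quantitative high-throughput format, 3T3 Gli1-Luc cells were exposed to compounds for 24hr and multiplexed for viability using CellTiter-Fluor, incubated 1hr at 37C before the fluorescence read.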

[19] = qHTS assay to identify small molecule antagonists of the sonic hedgehog signaling (Shh) pathway - cell viability counter screen (AID 1259367); note: nearly all actives have a fitted effect of over 55% in size; note: potency is the fitted concentration of half-maximal effect
Outline: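 Using CellTiter-Fluor, viability of Gli1-Luc reporter 3T3 cells is read by fluorescence in the wells used for the Shh luciferase assay. Treatment lasts 23 hr with conditioned medium, then reagent 1 hr at 37C.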

[20] = target: Androgen receptor (Homo sapiens) (UniProt P10275); experiment: qHTS assay to identify small molecule antagonists of the androgen receptor (AR) signaling pathway using the MDA cell line in the presence of 0.5 nM R1881 (AID 1259243)
Chain of Androgen receptor (Homo sapiens) (P10275 whole entry, looked up): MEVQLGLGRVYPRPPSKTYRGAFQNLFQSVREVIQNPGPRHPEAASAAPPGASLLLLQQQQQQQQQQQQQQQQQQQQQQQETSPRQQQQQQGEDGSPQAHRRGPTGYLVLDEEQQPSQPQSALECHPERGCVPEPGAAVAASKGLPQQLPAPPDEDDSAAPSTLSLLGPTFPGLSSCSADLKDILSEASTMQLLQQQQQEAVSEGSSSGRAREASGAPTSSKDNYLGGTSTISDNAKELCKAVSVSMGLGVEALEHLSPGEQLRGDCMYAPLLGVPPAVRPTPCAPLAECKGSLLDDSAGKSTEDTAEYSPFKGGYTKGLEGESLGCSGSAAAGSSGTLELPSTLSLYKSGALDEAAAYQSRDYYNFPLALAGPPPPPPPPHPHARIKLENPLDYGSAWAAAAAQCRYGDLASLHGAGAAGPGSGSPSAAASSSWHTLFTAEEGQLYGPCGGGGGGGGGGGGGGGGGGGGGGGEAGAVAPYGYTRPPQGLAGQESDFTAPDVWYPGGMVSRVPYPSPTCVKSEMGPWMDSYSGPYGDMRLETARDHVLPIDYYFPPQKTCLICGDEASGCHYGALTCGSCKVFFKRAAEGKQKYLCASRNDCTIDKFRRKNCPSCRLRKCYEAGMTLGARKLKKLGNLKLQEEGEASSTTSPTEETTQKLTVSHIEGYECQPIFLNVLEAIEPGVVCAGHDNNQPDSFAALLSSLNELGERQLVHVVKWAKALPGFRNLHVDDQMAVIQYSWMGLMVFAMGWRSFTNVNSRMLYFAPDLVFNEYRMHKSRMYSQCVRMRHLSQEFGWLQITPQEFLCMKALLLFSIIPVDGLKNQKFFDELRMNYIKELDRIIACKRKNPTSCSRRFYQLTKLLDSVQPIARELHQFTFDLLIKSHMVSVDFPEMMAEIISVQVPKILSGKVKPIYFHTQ
Outline: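 We exposed MDA-kb2 cells to compounds under 0.5 nM R1881 stimulation for 16 hr at 37C and quantified MMTV-driven luciferase by luminescence.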

SMILES	Potency [1]	Potency [2]	Potency [3]	Potency [4]	Potency [5]	Potency [6]	Potency [7]	Potency [8]	Potency [9]	Potency [10]	Potency [11]	Potency [12]	Potency [13]	Potency [14]	Potency [15]	Potency [16]	Potency [17]	Potency [18]	Potency [19]	Potency [20]
ClC1=C(Cl)[C@]2(Cl)[C@@H]3[C@@H]4C[C@@H]([C@H]5O[C@@H]45)[C@@H]3[C@@]1(Cl)C2(Cl)Cl	54.9 µM (active)	27.5 µM (active)	21.9 µM (active)	38.9 µM (active)	49 µM (active)	inactive	49 µM (active)	inactive	68.6 µM (active)	inactive	inactive	inactive	inactive	21.7 µM (active)	–	–	–	–	–	–
CCCN(CCC)CCc1c[nH]c2ccccc12	–	inactive	inactive	inactive	inactive	inactive	inactive	–	inactive	–	inactive	inactive	inactive	67.7 µM (active)	inactive	inactive	inactive	inactive	inactive	–
O=C(O)COc1nc(Cl)c(Cl)cc1Cl	–	–	inactive	inactive	–	inactive	–	inactive	inactive	–	inactive	inactive	inactive	inactive	–	inactive	inactive	inactive	inactive	–
N#Cc1c(-c2ccc(Cl)cc2)[nH]c(C(F)(F)F)c1Br	–	inactive	1.1 µM (active)	–	inactive	–	inactive	inactive	0.611 µM (active)	–	inactive	inactive	inactive	0.77 µM (active)	inactive	–	–	–	27.3 µM (active)	0.433 µM (active)
CCC(C)c1cc([N+](=O)[O-])cc([N+](=O)[O-])c1OC(=O)C=C(C)C (stereo not given)	–	inactive	38.9 µM (active)	49 µM (active)	inactive	inactive	–	61.1 µM (active)	–	–	inactive	inactive	inactive	9.69 µM (active)	inactive	–	61.1 µM (active)	–	–	54.5 µM (active)
C=CCC1=C(C)C(OC(=O)C2C(C=C(C)C)C2(C)C)CC1=O (stereo not given)	–	51.9 µM (active)	23.2 µM (active)	23.2 µM (active)	–	inactive	–	–	–	–	inactive	inactive	inactive	16.3 µM (active)	–	–	–	inactive	inactive	–
CC(=O)/C=C/c1ccc2c(c1)OCO2	–	inactive	inactive	–	inactive	inactive	inactive	inactive	–	–	27.4 µM (active)	inactive	inactive	–	inactive	inactive	inactive	–	–	68.9 µM (active)
BrC(Br)C(Br)(Br)Br	–	inactive	24.7 µM (active)	–	–	inactive	–	inactive	inactive	–	inactive	inactive	inactive	61.5 µM (active)	inactive	inactive	inactive	–	inactive	–
CC1(c2ccc(Oc3ccccc3)cc2)OC(=O)N(Nc2ccccc2)C1=O (stereo not given)	–	–	43.9 µM (active)	–	–	inactive	–	21.8 µM (active)	8.69 µM (active)	–	inactive	inactive	inactive	6.15 µM (active)	inactive	49.3 µM (active)	24.5 µM (active)	–	–	–
Cc1cc(N=Nc2ccccc2C)ccc1N	–	inactive	21.9 µM (active) and 19.5 µM (active)	21.9 µM (active) and 19.5 µM (active)	inactive	inactive	inactive	24.3 µM (active)	–	–	8.63 µM (active) and 4.86 µM (active)	inactive	inactive	19.3 µM (active) and inactive	inactive	–	–	27.3 µM (active) and 30.6 µM (active)	–	54.5 µM (active) and 48.6 µM (active)
Clc1ccc(CO/N=C(\Cn2ccnc2)c2ccc(Cl)cc2Cl)c(Cl)c1	–	inactive	21.3 µM (active)	19 µM (active)	inactive	inactive	–	inactive	–	inactive	inactive	inactive	inactive	4.73 µM (active)	inactive	21.3 µM (active)	–	–	–	–
CCOP(=O)(NC(C)C)Oc1ccc(SC)c(C)c1 (stereo not given)	–	inactive	–	–	–	inactive	inactive	inactive	–	–	inactive	inactive	inactive	–	inactive	inactive	inactive	inactive	–	27.3 µM (active)
